Screen size: about 310,000 compounds; about 14,000 (4.5%) showed an effect of 50% or more. The effect is printed as a negative number. The sample as a whole holds a higher share of strong results than the screen did.
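Note: peak tail current of the secondary pulse compared with the same well before compound.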

The target in this experiment is human ether-à-go-go-related gene (hERG) potassium channel (human, UniProt Q12809). The experiment is described as follows: primary screen, population patch clamp on CHO cells stably expressing hERG; higher = less effect of the substance.
human ether-à-go-go-related gene (hERG) potassium channel, sequence (Q12809 whole entry, looked up): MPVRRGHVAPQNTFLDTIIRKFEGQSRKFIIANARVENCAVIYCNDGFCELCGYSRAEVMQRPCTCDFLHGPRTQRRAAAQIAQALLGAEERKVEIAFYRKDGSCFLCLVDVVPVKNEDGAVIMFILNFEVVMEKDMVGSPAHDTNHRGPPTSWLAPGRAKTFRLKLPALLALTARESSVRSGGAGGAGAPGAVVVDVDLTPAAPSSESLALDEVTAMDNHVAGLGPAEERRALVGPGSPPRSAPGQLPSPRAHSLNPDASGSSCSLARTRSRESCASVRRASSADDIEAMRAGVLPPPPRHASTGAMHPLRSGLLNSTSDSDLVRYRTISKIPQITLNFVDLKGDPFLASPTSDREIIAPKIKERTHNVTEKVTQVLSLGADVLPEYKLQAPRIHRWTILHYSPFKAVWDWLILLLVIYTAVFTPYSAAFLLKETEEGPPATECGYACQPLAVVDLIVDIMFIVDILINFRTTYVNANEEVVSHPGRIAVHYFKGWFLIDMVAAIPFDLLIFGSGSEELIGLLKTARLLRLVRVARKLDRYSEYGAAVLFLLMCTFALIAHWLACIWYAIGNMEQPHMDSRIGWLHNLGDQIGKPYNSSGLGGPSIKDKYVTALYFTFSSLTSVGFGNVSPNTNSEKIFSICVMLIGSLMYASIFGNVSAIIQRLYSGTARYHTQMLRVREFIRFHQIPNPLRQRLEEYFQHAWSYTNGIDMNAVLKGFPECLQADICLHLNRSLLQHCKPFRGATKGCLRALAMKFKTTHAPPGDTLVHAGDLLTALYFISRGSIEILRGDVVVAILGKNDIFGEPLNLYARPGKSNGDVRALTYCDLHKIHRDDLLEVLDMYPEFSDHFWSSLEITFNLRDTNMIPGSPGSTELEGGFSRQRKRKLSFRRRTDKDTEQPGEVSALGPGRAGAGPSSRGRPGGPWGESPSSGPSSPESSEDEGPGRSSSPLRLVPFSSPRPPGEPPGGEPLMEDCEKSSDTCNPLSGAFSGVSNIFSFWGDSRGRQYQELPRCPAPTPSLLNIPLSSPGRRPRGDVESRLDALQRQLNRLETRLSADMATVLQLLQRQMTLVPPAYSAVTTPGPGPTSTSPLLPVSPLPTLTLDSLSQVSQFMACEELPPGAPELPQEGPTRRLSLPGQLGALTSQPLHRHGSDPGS
Consider `CC(=O)NCCC(=O)N1CCc2c([nH]c3ccccc23)C1c1cccc(Cl)c1` (centres unmarked), for which the “hERG current change (%, negative = inhibition) at 10uM” value is recorded as -24.2%.
The result for `O=S(=O)(NCC1CCN(S(=O)(=O)c2ccccc2)CC1)c1ccccc1` reads -9.78%; that for `COCCn1c(C)cc(C(=O)CN2C(=O)NC3(CCCCCC3)C2=O)c1C`, -27.8%.
On to `CN1CCC(NCCC(c2ccc(F)cc2)c2ccc(Cl)cc2)CC1` (centres unmarked), for which the “hERG current change (%, negative = inhibition) at 10uM” value is -71.5%.
The result for `O=C(Nc1ccc2c(c1)OCCO2)C1CCN(C(=O)c2ccc(F)cc2)CC1` reads 3.73%; that for `COc1ccc(C(=O)/C=C/NCc2ccc(C)cc2)cc1`, -17.2%.
The result for `COc1cccc(N2CCN(Cc3nc(N)nc(N4CCCc5ccccc54)n3)CC2)c1` reads -45%.
The result for `Fc1ccc(C2c3[nH]c4ccccc4c3CCN2Cc2cccn2-c2ncccn2)cc1` (centres unmarked) reads -52.2%; that for `O=C(COc1ccccc1)N1CCN=C1c1ccccc1`, -77.5%; that for `COc1cccc(C(=O)OCCN2CCOCC2)c1.Cl`, 6.33%.
As to `C=CCOC(=O)C1=C[C@@H](c2ccc(Br)cc2)C[C@@H](OCc2ccc(CO)cc2)O1`, the “hERG current change (%, negative = inhibition) at 10uM” value is given as -14.7%.
The same measure for `OCCC1CN(Cc2cccnc2)CCN1CCc1ccccc1` (centres unmarked): -34.8%; for `COc1cc(C2=NOC(C(=O)Nc3ccc(C)cc3)C2)cc(OC)c1OC` (centres unmarked): -4.96%.
The same measure for `CC(C)C(=O)NC(=S)Nc1sc2c(c1C(N)=O)CCCC2`: 13.5%; for `CC(C)Cc1nnc(NC(=O)CCC(=O)N2CC(C)CC(C)C2)s1` (centres unmarked): -50.8%.
The same measure for `CC(C)CC(=O)Nc1ccccc1N1CCN(C(=O)c2ccccc2)CC1`: -17.7%; for `CCOc1ccc(C(=O)NCc2cccnc2)cc1[N+](=O)[O-]`: -76%; for `COc1ccc(/C=N\NC(=O)CNC(=O)C2COc3ccccc3O2)cc1[N+](=O)[O-]` (centres unmarked): -73.8%.
As for `CCOC(=O)C1=C(CC)Nc2ccccc2N=C1NC(=O)Nc1ccccc1OC`, the “hERG current change (%, negative = inhibition) at 10uM” value is given as 13.8%.
The result for `Cc1ccc(N2C(=O)C(Cl)=C(N3CCOCC3)C2=O)c(C)c1` reads 14.6%; that for `COc1cccc(NC(=O)c2ccc(-c3ccccc3[N+](=O)[O-])o2)c1`, -46.1%; that for `CC(=O)c1c(C)[nH]c(C(=O)OCc2ccccc2)c1C`, -3.71%.
The same measure for `CCn1nc(C(=O)NNC(=O)COc2ccc(OC)cc2)c2ccccc2c1=O`: -23.4%; for `COc1cc(N2C(=O)c3ccccc3C2=O)c(Cl)cc1C(=O)OCC(=O)N1CCOCC1`: -9.43%; for `COc1ccc(-c2nn(-c3ccccc3)cc2C(=O)N2c3ccc(C)cc3C3CN(C)CCC32)cc1` (centres unmarked): -31.7%.
The same measure for `CN1CCNC(=O)C1CC(=O)NCCC1=CCCCC1` (centres unmarked): 18.2%.
In the case of `NC(=O)CCCn1c(C(=O)c2ccc(Cl)cc2)c2ccc(C(F)(F)F)cc2[n+]1[O-]`, the “hERG current change (%, negative = inhibition) at 10uM” value is on record as -77.9%.
The result for `CCCCNS(=O)(=O)c1ccc(NC(=O)C2CCCO2)cc1` (centres unmarked) reads -8.88%; that for `Cc1ccccc1C(=O)NC1CCN(Cc2nnnn2CCc2ccccc2)CC1`, -8.14%.

Values taken from paper PMC4336329 (PLoS ONE, 2015).
